Screens deposited in PubChem by National Center for Advancing Translational Sciences (NCATS).
NPC1 promoter act: NPC1 promoter activation. Huh7 NPC1 promoter luciferase reporter, 24 h. Potency, µM (titrated, usually from 9.22 µM), without a hit: top-dose activation, hits mostly activators. 2.4% of 320,000 active. AID 485313; note: % of control where 0% means no effect; nearly all actives have a fitted effect of over 60% in size
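Luminescence from an NPC1 promoter-driven luciferase reporter in stably transfected Huh7 cells was measured after 24 h compound treatment at 37 °C, followed by 10 min ambient incubation with luciferase detection reagent.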
ELG1 genotox: inducers of genotoxicity in HEK293T ELG1-luciferase cells; HEK293T ELG1-luciferase reporter, luminescence, 16 h; Potency, µM (highest dose often 46 µM), without a hit: top-dose activity change, positive = activation, most hits filed as activators; 1.3% of 330,000 active; AID 504466; note: % of control where 0% means no effect; nearly all actives have a fitted effect of over 60% in size
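Luminescence read-out: rising ELG1-luciferase signal, reflecting elevated ELG1 protein under genetic stress, flags genotoxic compounds. Cells were treated for 16 hr at 37 °C before ONE-Glo detection.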
FLuc counter: counter-screen for miR-21 project: firefly luciferase inhibitors or activators. P08659. purified FLuc, Km substrates, luminescence inhibition. Potency, µM (highest dose often 57.5 µM), without a hit: at the highest dose activity change, negative = inhibition, actives largely listed as inhibitors. 6.9% of 360,000 active;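 note: plate controls were vehicle for no effect and reference inhibitor for full effect; nearly all actives have a fitted effect of over 55% in size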
Target sequence (P08659 whole entry, looked up): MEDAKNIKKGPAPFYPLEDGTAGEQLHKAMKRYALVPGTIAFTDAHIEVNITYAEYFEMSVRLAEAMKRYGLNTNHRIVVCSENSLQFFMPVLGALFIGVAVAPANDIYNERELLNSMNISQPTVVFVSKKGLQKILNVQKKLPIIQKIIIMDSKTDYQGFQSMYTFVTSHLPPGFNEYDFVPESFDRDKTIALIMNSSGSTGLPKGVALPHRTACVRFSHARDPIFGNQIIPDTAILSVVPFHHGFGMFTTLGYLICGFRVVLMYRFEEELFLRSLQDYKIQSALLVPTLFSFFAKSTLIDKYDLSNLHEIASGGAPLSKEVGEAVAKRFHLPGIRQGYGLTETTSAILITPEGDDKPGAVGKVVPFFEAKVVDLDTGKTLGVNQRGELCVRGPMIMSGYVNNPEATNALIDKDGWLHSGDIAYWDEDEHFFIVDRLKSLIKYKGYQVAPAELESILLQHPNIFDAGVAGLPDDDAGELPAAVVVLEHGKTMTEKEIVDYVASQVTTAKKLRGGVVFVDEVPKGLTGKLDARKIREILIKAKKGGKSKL
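Purified P. pyralis luciferase (10nM final) with 10uM D-luciferin and 10uM ATP (Km levels) in 50mM Tris acetate pH 7.5, 10mM Mg acetate, 0.01% Tween-20, 0.05% BSA; qHTS 6-point titration, ~60 µM downward; luminescence read.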
Rab9 prom act: activates the Rab9 promoter; Potency, µM (titrated, usually from 9.22 µM), without a hit: at the highest dose activation, negative = inhibition, hits mostly activators; 2.8% of 320,000 active; Huh7 Rab9 promoter-luciferase reporter, luminescence, 24 h; note: % of control where 0% means no effect; nearly all actives have a fitted effect of over 60% in size
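Huh7 reporter line, Rab9 promoter upstream of luciferase. Compound exposure 24 h at 37 °C in reduced-serum medium with 10% FBS. Read-out: luminescence.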
ELG1 DNA repair: inhibitors of ELG1-dependent DNA repair in HEK293T cells; 2.3% of 330,000 active; Potency, µM (top dose mostly 46.1 µM), inactives show top-dose activity change, negative = inhibition, actives largely listed as inhibitors; HEK293T ELG1-luciferase reporter, luminescence, 16 h; DNA damage induced by 5-fluorouridine; note: % is set by controls: 0 for no effect and ±100 for the full control effect; nearly all actives have a fitted effect of over 55% in size
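Luminescence from the luciferase reporter, measured 30 min after ONE-Glo reagent at room temperature, was the read-out. Beforehand, 2,000 cells per well were exposed for 16 hr at 37 °C to 5-fluorouridine together with compound or vehicle.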
SMN2 splice enh: increases expression of the SMN2 splice variant | 2.8% of 210,000 active | Potency, µM (highest dose often 46.1 µM), for the others: top-dose activity change, positive = activation, most hits filed as activators | HEK293 SMN2-luciferase splicing reporter, luminescence, 30-36 h; note: % of control where 0% means no effect; nearly all actives have a fitted effect of over 55% in size
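HEK293 cells carry an SMN2 minigene-luciferase reporter in which exon 7 inclusion puts luciferase in frame. Cells were seeded at 2000 cells/well, attached for 10-12 hours, then exposed to compounds for 30-36 hours at 37C before ONE-Glo luminescence.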
Active calls of the source: *; ? = inconclusive; / = no result shown; [ ] = dose if it differs, or a comment. Most compounds without a hit are left out; they make up all but 9.4% or so of the library. Calls come from the whole dose curve; as a rule, active = well fitted curve in the direction sought with a large enough effect; inconclusive = small, poorly fitted or top-dose-only effect, or another doubt; inactive = no such curve, though single readings can be large; an effect the other way counts as inactive or inconclusive. Potency is the fitted concentration of half-maximal effect.

SMILES	NPC1 promoter act	ELG1 genotox	FLuc counter	Rab9 prom act	ELG1 DNA repair	SMN2 splice enh
Cc1cccc(N2CCN(C(=O)Cn3c(=O)c4cccn4c4ccc(F)cc43)CC2C)c1 (stereo not given)	/	/	2%	/	/	/
COc1cc(C)c(C)cc1S(=O)(=O)Nc1cccc(-c2ccc(N3CCOCC3)nn2)c1	/	/	27µM*	/	/	/
CCCn1c(=O)c(C(=O)Nc2ncccc2O)c(O)c2ccccc21	7%	-11%	-3%	1%	-2%	/
Cc1cc(/C=C2\SC(=S)N(C)C2=O)c(C)n1-c1ccc(O)cc1	-15%	?	0.54µM*	-26%	?	/
CC1(C)CC(=O)C(N=Nc2ccc(Br)cc2)=C(O)C1	-2%	10µM*	3.4µM*	15%	1%	/
Oc1ccc(Nc2ncnc3ccccc23)cc1	-1%	9%	?	4%	-6%	/
O=C(Nc1ccc(NC(=S)NC(=O)c2ccco2)cc1)c1ccccc1	-3%	15%	1%	13%	?	/
O=C(CSc1ccc(-c2ccccc2)nn1)Nc1ccc2c(c1)OCCO2	21%	?	11µM*	?	?	16µM*
CCOP(=O)(OCC)/C(=N/OC(=O)c1ccc(Cl)cc1Cl)C(N)=O	-11%	1%	-18%	-4%	2%	/
CCCN(C(=O)C1CCN(S(=O)(=O)c2c(C)noc2/C=C/c2ccc(C)cc2)CC1)c1ccccc1F	/	/	-2%	/	/	/
O=c1c(O)c(-c2cccs2)oc2ccc(Cl)cc12	0%	-4%	?	3%	1%	?
Cc1cccc(NC(=S)NC(=O)/C=C/c2ccco2)n1	?	?	?	3.5µM*	?	-5%
CN(C)C=O	/	/	/	/	/	2%
O=C(c1csnn1)N1CCC2(CC1)CCN(c1ccncc1)CC2	/	/	/	/	/	-16%
O=C(NCC1CCCO1)c1cn(Cc2ccccc2)nc1-c1ccccc1 (stereo not given)	-3%	-1%	1%	-7%	1%	/
COc1cccc(C(=O)N(Cc2ccc(N(C)C)cc2)Cc2ccco2)c1	/	/	-3%	/	/	-1%
COc1ccc(NC(=O)CN(C)C(=O)c2ccc(NS(=O)(=O)c3cccc([N+](=O)[O-])c3)cc2)cc1	3%	-3%	24µM*	-2%	10%	/
Cc1ccc(O)c(C(=O)/C=C/c2ccc3c(c2)OCCCO3)c1	?	?	5.4µM*	?	?	?
O=C(N/N=C/c1c(-c2ccccc2)[nH]c2ccccc12)c1cccnc1	1%	-2%	3µM*	15%	-12%	?
Cc1cc(C)cc(NC(=O)c2oc3ccc4c(c3c2C)C(=O)CC(C)(C)O4)c1	/	/	0.76µM*	/	/	/
CCN(CC)S(=O)(=O)c1cccc(-c2nnc(SCC(N)=O)n2C)c1	-2%	17%	-1%	-3%	6%	-44%
COc1ccc(C(=O)NCC(c2cccnc2)N2CCc3ccccc3C2)cc1OC (stereo not given)	/	/	0.67µM*	/	/	/
O=C(Nc1nnc(-c2ccncc2)o1)c1cccc(N2C(=O)CCC2=O)c1	-2%	1%	-19%	0%	2%	-14%
COc1cccc(/C=C2\SC(=S)N(C(C)C(=O)NC3C=CS(=O)(=O)C3)C2=O)c1 (stereo not given)	-6%	9%	?	12%	3%	/
O=C(N/N=C/c1cccc(O)c1)c1csc2ccccc12	16%	16%	21µM*	-5%	?	0%
SMILES	NPC1 promoter act	ELG1 genotox	FLuc counter	Rab9 prom act	ELG1 DNA repair	SMN2 splice enh
CC(=O)c1ccc(N=Nc2ccc(N)cc2)cc1	0.4µM*	?	1.5µM*	0.32µM*	?	/
Cc1cccc(OCCCC(=O)Nc2ccc(S(=O)(=O)Nc3onc(C)c3C)cc2)c1	0%	-2%	0%	2%	0%	10%
COc1ccc(N/C=C(\C#N)c2nc3ccccc3n2C)c(OC)c1	21%	-7%	2.7µM*	0%	26µM*	-18%
NC(N)=NC(N)=Nc1ccc(C(=O)O)cc1	/	/	/	/	/	-3%[9.22 µM]
Cc1ccc(C)c(OCC(=O)O/N=C(\N)c2cccc([N+](=O)[O-])c2)c1	1%	0%	-4%	2%	-8%	/
CCc1ccc(-c2ccc(C(=O)O)cc2)nc1	?	10%	8.5µM*	3.5µM*	?	?
COc1ccccc1C(=O)Nc1ccc2c(c1)CN(C(=O)CSC)CC2	0%	9%	24µM*	9%	-2%	/
CC(C)c1cnc2c(c1SCc1cccc(F)c1)c(=O)n(C)c(=O)n2C	/	/	2%	/	/	/
